The record followed here is PubChem BioAssay AID1159580 (chemical genetic matrix, 2015).

Structures are written as SMILES. Screen size: about 5,500 compounds; about 2,000 (36%) were called active. About 18% were inconclusive and are not listed. This is one part of the list. Unmarked numbers belong to inactive results. Rule as the data show it: active = normalized growth mostly below about 0.91 (no sharp cut-off); inconclusive = no clear call, values can overlap the other calls; inactive = mostly above about 0.92.

This assay in a line: chemical genetic growth profiling, strain panel (AID 1159580).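 Also: tested at 20 µM; growth read once vehicle control cultures reached saturation at 30 °C; 1 = growth at the plate median or of vehicle wells; lower values mean less growth of the strain.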 To be noted: S. cerevisiae deletion strains, growth OD.
The mark [1] stands for this setting: locus YAL040C, strain CLN3, active compounds read low.
Where [2] appears, read: locus YER002W, strain NOP16, active compounds read low.
Where [3] appears, read: locus YNL175C, strain NOP13, active compounds read low.
[4] abbreviates: locus YNL197C, strain WHI3, active compounds read low.
[5] abbreviates: locus YNL224C, strain SQS1, active compounds read low.
[6] abbreviates: locus YOR083W, strain WHI5 (second series), active compounds read low.

As to `CC(=O)SCC[N+](C)(C)C`, the normalized growth runs as follows: under setting [1], 1.12 [resistant] (active); under setting [2], 1.04; under setting [3], 1.02; under setting [4], 1.02; under setting [5], 0.972; under setting [6], 0.982. Besides, the normalized growth (locus YPL055C, strain LGE1, active compounds read low) was 1.01.
As for `C[N+](C)(C)CC(=O)O`, the normalized growth was 0.989 under setting [1]; 0.995 (locus YDR150W, strain NUM1, active compounds read low); 1.02 (locus YDR363W, strain ESC2, active compounds read low); 1 under setting [2]; 0.998 (locus YGR078C, strain PAC10, active compounds read low); 1.01 (locus YJR075W, strain HOC1, active compounds read low). For the same compound, the normalized growth was 1.02 (locus YMR307W, strain GAS1, active compounds read low); 1.01 under setting [3]; 1 under setting [4]; 1.01 under setting [5]; 1 (locus YNL322C, strain KRE1, active compounds read low); 1.01 under setting [6].
